We go through 15 molecules from PubChem BioAssay AID489042 (NMMLSC, 2010).

A number with no mark means an inactive call. The source made the active and inactive calls. Cut-off read from the data, not from the text of the source: active = inhibition score above about 11; inactive = the rest.

The nature of this experiment: yeast proliferation inhibition, dose response, BY4741, OD595, 24 h (AID 489042). As to conditions: S. cerevisiae BY4741 growth, flow cytometer event count, 7 d (AID 449753), stronger effect = higher value. A general note: A flow cytometer gives signals particle by particle.
Take `Nc1cc2nc3ccccc3nc2cc1N`: the inhibition score is 0.

In the case of `C#C[C@]1(O)[C@H](O)CC2C3CC[C@H]4C[C@@H](O)CC[C@]4(C)C3CC[C@@]21C` (stereo not given in full), the inhibition score was 0.

For `OCC[n+]1c2ccccc2nc2ccc(N3CCOCC3)cc21`, the inhibition score is 0.

In the case of `CC(=O)O[C@H]1CCC2C3CC[C@H]4[C@@H](O)[C@H](O)CC[C@]4(C)C3CC[C@@]21C` (stereo not given in full), the inhibition score was 0.

On to `Cn1c(O)c(C(=Nc2ccc(F)cc2)c2ccccc2Cl)c(=O)n(C)c1=O`, for which the inhibition score was 0.

On to `C[C@]12CCC3C(CC[C@H]4C[C@H](O)CC[C@]34C)C1CCC2=O` (stereo not given in full), for which the inhibition score is 0.

Regarding `C[C@]12CCC3C(CC[C@H]4C[C@@H](O)CC[C@]34C)[C@H]1CC[C@H]2O` (stereo not given in full), the inhibition score is 0.

As to `C[C@]12CCC3C(CC[C@H]4C[C@H](O)CC[C@]34C)C1C[C@@H](CCCCl)[C@@H]2O` (stereo not given in full), the inhibition score was 0.

As to `CNc1ccc2nc3ccccc3[n+](C)c2c1`, the inhibition score was 0.

`C=C1C(O)[C@@H]2O[C@]3(CC[C@H](/C=C/C(C)[C@@H]4CC(C)=CC5(O[C@H](C[C@@](C)(O)C(=O)O)CCC5O)O4)O3)CC[C@H]2O[C@@H]1C(O)CC(C)[C@H]1OC2(CCCCO2)CCC1C` (stereo not given in full): the inhibition score was 11 (active).

Regarding `Oc1cccc2nc3ccccc3nc12`, the inhibition score was 0.

Take `O=c1[nH]c(O)c(C=Nc2ccc(F)c(Cl)c2)c(=O)[nH]1`: the inhibition score was 0.

In the case of `C[C@]12CCC3C(CC[C@H]4C[C@@H](O)CC[C@]34C)C1CC[C@@H]2OC(=O)[C@H](N)CCCCN` (stereo not given in full), the inhibition score was 0.

With `C[n+]1c2ccccc2nc2ccc(NCCO)cc21`, the inhibition score is 0.

Consider `Cn1c(=O)[nH]c2nncnc2c1=O`, for which the inhibition score is 0.
